Bioassay records deposited in PubChem BioAssay by National Center for Advancing Translational Sciences (NCATS).
Sampled rows, rich in hits. Any-hit rate of the full collection: about 6.7%.
KB-V1 MDR tox = qHTS assay for MDR1-selective chemotherapeutics: Primary screen using the drug-selected MDR subline cells KB-V1; Potency, µM (series often up to 46.1 µM), hits mostly cytotoxic; KB-V1 MDR cells viability, CellTiter-Glo, 72 h; 400,000 tested, 3.4% active; further: on the % scale 0 is the no-effect control and ±100 the full control effect; nearly all actives have a fitted effect of over 60% in size
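KB-V1 MDR subline cells in DMEM (phenol-red free, 10% FBS) exposed to compounds in qHTS concentration series for 72 h at 37 degrees C. Viability read by CellTiter-Glo luminescence; concentration-effect curves fitted after normalization and correction.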
SW480 rerep = A quantitative high throughput screen for small molecules that induce DNA re-replication in SW480 colon adenocarcinoma cells; SW480 DNA re-replication, Hoechst DNA content imaging, 48 h; Potency, µM (series often up to 46.1 µM), for inactives: at the top dose re-replication activation, hits mostly activators; 340,000 tested, 1.8% active; further: % of control where 0% means no effect; nearly all actives have a fitted effect of over 55% in size
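DNA re-replication was detected as more nuclei of elevated Hoechst intensity after 48 hr exposure to compound (23 nL pinned per well of 250 cells).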
MCF10A rereplic = A quantitative high throughput screen for small molecules that induce DNA re-replication in MCF 10a normal breast cells; MCF 10A DNA re-replication, Hoechst nuclear intensity, 48 h; Potency, µM (doses to about 46.1 µM), for the others: at the top dose activity, positive = re-replication, hits mostly activators; 350,000 tested, 2.9% active; AID 624296, 2012; further: % of control where 0% means no effect; nearly all actives have a fitted effect of over 50% in size
KB-3-1 tox = qHTS assay for MDR1-selective chemotherapeutics: Primary screen using the parental adenocarcinoma cell KB-3-1 | KB-3-1 viability, CellTiter-Glo ATP luminescence, 72 h | Potency, µM (titrated, usually from 46.1 µM), hits mostly cytotoxic | 400,000 tested, 1.4% active; further: on the % scale 0 is the no-effect control and ±100 the full control effect; nearly all actives have a fitted effect of over 60% in size
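Here the drug-naive KB-3-1 line serves as comparator for MDR sub-line selectivity; cells received compound titrations, 72 h at 37 °C, then CellTiter-Glo readout.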
PINK1 expr mod = A Quantitative High throughput Screen to Identify Chemical Modulators of PINK1 Expression; 410,000 tested, 0.2% active; Potency, µM (highest dose often 76.6 µM), for the others: at the top dose activation (PINK1 increase), actives largely listed as activators; AID 624263, 2012; PINK1 immunofluorescence, high-content cytometry, 24 h; active means well fitted activation curve with a large enough effect; inconclusive means small, poorly fitted or top-dose-only effect; cell line not stated here; further: % of control where 0% means no effect; nearly all actives have a fitted effect of over 65% in size
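A stable cell line was treated with compounds at 5 concentrations for 24 hours, with CCCP as control. PINK1 levels and mitochondrial localization were measured by immunofluorescence with mitochondrial, cell and nuclear markers after fixation, read by laser-scanning cytometry.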
The depositor's hits bear a star; i = inactive; u = inconclusive; x = not tested or not shown; ! = a repeat was not active; [ ] = another dose, or the depositor's remark. Unless noted, the call rests on the fitted dose curve; in most records, active means well fitted curve in the direction sought with a large enough effect; inconclusive means small, poorly fitted or top-dose-only effect, or another doubt; inactive means no such curve, though single readings can be large; an effect the other way counts as inactive or inconclusive. Potency means the concentration at half of the fitted maximal effect.

SMILES	KB-V1 MDR tox	SW480 rerep	MCF10A rereplic	KB-3-1 tox	PINK1 expr mod
CC(C)(C)c1cc(C=C(C#N)C#N)cc(C(C)(C)C)c1O	1µM*	-45%	u	1.3µM*	u
N[C@H]1C[C@H]1c1ccccc1	x	-6%	0%	x	x
c1ccc2c(c1)[nH]c1cnccc12	i	-7%	0%	i	0%
CC1OC(O[C@@H]2C(O)CC(O[C@@H]3C(O)C[C@@H](OC4CC[C@]5(C)[C@H](CC[C@H]6[C@@H]5CC[C@]5(C)C(C7=CC(=O)OC7)C(O)C[C@@]65O)C4)OC3C)OC2C)CC(O)C1O (stereo partly specified)	x	x	x	x	-2%
Cc1ccc2c(c1)C1CN(C)CCC1N2C(=O)c1cccs1 (stereo unspecified)	i	-7%	-4%	i	0%
C=C1C=C(C(F)F)n2ncc(C(=O)NCc3ccccc3F)c2N1	i	x	x	u	0%
Cc1nc2cc(-c3ccc(Cl)cc3)nn2c(C)c1CCC(=O)N1CCC2(CC1)OCCO2	18µM*	-4%	14%	i	11%
OC(Cn1cncn1)(Cn1cncn1)c1ccc(F)cc1F	i	u	-7%	i	0%
Cc1cc(NC(=O)COC(=O)c2c(C)nn(Cc3ccccc3)c2Cl)no1	i	1%	9%	i	2%
O=C(Nc1ccc(C(F)(F)F)cc1)c1cccn(Cc2ccc3c(c2)OC(F)(F)O3)c1=O	2.9µM*	-8%	u	8.2µM*	2%
CN1[C@@H]2CC[C@H]1CC(OC1c3ccccc3CCc3ccccc31)C2 (stereo partly specified)	u	3.2µM*!	-2%	i	0%
CCCCCC(=O)N[C@@H](c1ccccc1)[C@@H](O)C(=O)O[C@H]1C[C@@]2(O)[C@@H](OC(=O)c3ccccc3)C3[C@](C)(C(=O)[C@H](O)C(=C1C)C2(C)C)[C@@H](OC1OCC(O)C(O)C1O)C[C@H]1OC[C@@]31OC(C)=O (stereo partly specified)	i	3.7µM*	u	0.21µM*	12%
CC(C)n1c(=O)c(C=Nc2cccc([N+](=O)[O-])c2)c(O)n(CCc2ccccc2)c1=O	i	-3%	23µM*	i	1%
O=C(O)CCC1NCC2CC1CN1CCCCC21 (stereo unspecified)	x	x	x	x	-1%
NCC(=O)c1cccc([N+](=O)[O-])c1	i	x	x	i	x
F/C(COc1ccc2c(c1)[nH]c1ccccc12)=C1/CN2CCC1CC2	x	10%	22%	x	x
COc1ccc(C2/C=C\CN(C(=O)Oc3ccc(C(F)(F)F)cc3)CC(=O)N2Cc2ccc(F)cc2)cc1 (stereo unspecified)	i	22%	u	i	3%
Cc1ccccc1NC(=O)CCl	i	14%	2%	21µM*	14%
COc1ccc(C[C@H]2NC[C@H](O)[C@H]2OC(C)=O)cc1	0.41µM*	3%[1.84 µM]	u	0.33µM*	-1%
O=c1[nH]c2ccccc2n1C1CCN(C(CCc2ccccc2)c2nnnn2C2CCCC2)CC1 (stereo unspecified)	3.3µM*	x	x	u	-1%
O=C(COc1ccccc1)N1CCN(C/C=C/c2ccccc2)CC1	16µM*	14%	2%	i	-3%
O=c1[nH]c(=O)n(-c2ccc(F)cc2)c(O)c1C=Nc1ccccc1N1CCCC1	u	u	17%	i	35µM*
COC(=O)C1=C(c2ccc(-c3ccccc3)c(F)c2)C[C@@H]2CC[C@H]1N2C(=O)NCc1ccco1	i	26%	21µM*	u	3%
Cc1cc(C)cc(N2C(=O)NC(=O)/C(=C\C=C\c3ccco3)C2=O)c1	23µM*	u	13µM*	u	-1%
CCC(=O)[C@@H](C)[C@@H](O)[C@H](C)C[C@@H](C)C1OC(=O)C[C@@]2(O)CC=C(C)C(O2)C(C)=CCCC[C@H](O[C@H]2C[C@@H](OC(N)=O)[C@H](O)[C@@H](C)O2)C=C[C@H](C)C[C@H]1C (stereo partly specified)	u	x	x	0.65µM*	0%
SMILES	KB-V1 MDR tox	SW480 rerep	MCF10A rereplic	KB-3-1 tox	PINK1 expr mod
CCC(=O)Nc1ccc(C(=O)NNC(=O)c2cc([N+](=O)[O-])cc([N+](=O)[O-])c2)cc1	i	-39%	11%	i	1%
CCOC(=O)c1c(C)n(Cc2ccc(F)cc2)c2ccc(O)cc12	16µM*	u	6%	u	6%
CCOP(=S)(OCC)SCn1c(=O)oc2cc(Cl)ccc21	x	x	x	x	3%
O=C(O)CCCc1ccc(N(CCCl)CCCl)cc1	i	u	u	i	0%
Cc1ccc(C(=O)CN2CCOCC2)cc1	i	x	x	i	x
CC(C)(C)CC(C)(C)c1ccc(O)cc1	x	9%	u	x	x
CN1C(=O)C(O)N=C(c2ccccc2)c2cc(Cl)ccc21 (stereo unspecified)	x	-11%	2%	x	x
O=C(CN1CCOCC1)c1ccc2ccccc2c1	i	x	x	u	0%
